# How the values were obtained:
# Assay in all cases: DAPPL (digital affinity profiling via proximity ligation, sequencing); 10 mM Tris-HCl pH 7.5, 50 mM NaCl, 1 mM DTT, 4% glycerol, room temperature, 30 min; GST-TFs on glutathione beads, 16-mer random dsDNA library, 0.1% formaldehyde crosslink after washing; high values mean tight binding
# FEV = target: T1, FEV (Homo sapiens, UniProt Q99581 1-238); conditions: protein: recombinant; tags: N-terminal GST; dsDNA, one strand shown
# T1 sequence: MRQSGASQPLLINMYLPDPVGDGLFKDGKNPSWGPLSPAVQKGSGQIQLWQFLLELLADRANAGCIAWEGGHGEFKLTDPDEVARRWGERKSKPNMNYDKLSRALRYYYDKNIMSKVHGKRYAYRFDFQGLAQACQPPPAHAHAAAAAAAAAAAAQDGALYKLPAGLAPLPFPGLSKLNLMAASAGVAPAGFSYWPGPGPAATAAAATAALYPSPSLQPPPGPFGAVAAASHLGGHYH
# Method in brief: (§1)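 Binding signal is each hexamer's read frequency for a factor divided by its frequency in the tag-only sample. The factors were GST-fused human transcription factors from yeast, captured on glutathione beads, DNA-barcoded and pooled with that sample. Pools were incubated with 200 nmole of a random double-stranded 16-mer DNA library in Tris/NaCl/DTT/glycerol buffer at room temperature for 30 min, then washed, crosslinked with 0.1% formaldehyde, proximity-ligated with BsaI/T4 ligase (1 h, 37 °C), PCR-amplified and sequenced on an Illumina NextSeq500.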
# ETV5 = ETV5 (Homo sapiens, UniProt P41161 1-510); conditions: protein: recombinant; tags: N-terminal GST; dsDNA, one strand shown
# Method in brief: as §1
# HSF1 = HSF1 (Homo sapiens, UniProt Q00613 1-529); conditions: protein: recombinant; tags: N-terminal GST; chain copies: 3; dsDNA, one strand shown
# Method in brief: as §1
# SPIC = target: T2, SPIC (Homo sapiens, UniProt Q8N5J4 1-248); conditions: protein: recombinant; tags: N-terminal GST; dsDNA, one strand shown
# T2 sequence: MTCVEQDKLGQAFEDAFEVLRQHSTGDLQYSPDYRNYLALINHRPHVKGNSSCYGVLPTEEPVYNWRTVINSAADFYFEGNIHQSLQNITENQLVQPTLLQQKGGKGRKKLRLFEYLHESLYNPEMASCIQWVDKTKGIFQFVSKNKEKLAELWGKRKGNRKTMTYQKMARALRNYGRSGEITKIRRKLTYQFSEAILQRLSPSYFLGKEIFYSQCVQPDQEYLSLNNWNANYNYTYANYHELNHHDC
# Method in brief: as §1
# ELF4 = ELF4 (Homo sapiens, UniProt Q99607 1-663); conditions: protein: recombinant; tags: N-terminal GST; dsDNA, one strand shown
# Method in brief: as §1
# ELK4 = target: T3, ELK4 (Homo sapiens, UniProt P28324-2 1-405); conditions: protein: recombinant; tags: N-terminal GST; dsDNA, one strand shown
# T3 sequence: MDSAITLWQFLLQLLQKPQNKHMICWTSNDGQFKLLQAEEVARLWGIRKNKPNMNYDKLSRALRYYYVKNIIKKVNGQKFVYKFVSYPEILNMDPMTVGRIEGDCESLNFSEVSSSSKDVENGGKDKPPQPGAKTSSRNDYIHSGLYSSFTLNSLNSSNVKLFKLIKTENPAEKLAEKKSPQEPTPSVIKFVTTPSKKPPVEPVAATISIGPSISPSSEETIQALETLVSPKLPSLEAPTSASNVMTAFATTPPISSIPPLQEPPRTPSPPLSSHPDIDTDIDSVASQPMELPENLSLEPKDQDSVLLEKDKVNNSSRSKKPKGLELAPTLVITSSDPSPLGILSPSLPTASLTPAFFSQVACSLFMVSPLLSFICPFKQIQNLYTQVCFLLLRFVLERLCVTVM
# Method in brief: as §1
# ETV2 = target: T4, ETV2 (Homo sapiens, UniProt O00321 1-342); conditions: protein: recombinant; tags: N-terminal GST; dsDNA, one strand shown
# T4 sequence: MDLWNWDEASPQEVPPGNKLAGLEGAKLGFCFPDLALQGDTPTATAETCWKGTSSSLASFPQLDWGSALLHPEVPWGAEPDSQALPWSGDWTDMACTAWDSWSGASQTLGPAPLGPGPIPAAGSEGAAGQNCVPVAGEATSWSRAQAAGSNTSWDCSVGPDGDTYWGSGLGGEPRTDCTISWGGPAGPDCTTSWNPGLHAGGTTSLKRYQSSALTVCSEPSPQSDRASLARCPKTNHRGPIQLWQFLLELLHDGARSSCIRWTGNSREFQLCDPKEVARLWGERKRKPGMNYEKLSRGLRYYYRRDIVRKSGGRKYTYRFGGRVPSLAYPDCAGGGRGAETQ
# Method in brief: as §1
# ELF3 = target: T5, ELF3 (Homo sapiens, UniProt P78545 1-371); conditions: protein: recombinant; tags: N-terminal GST; dsDNA, one strand shown
# T5 sequence: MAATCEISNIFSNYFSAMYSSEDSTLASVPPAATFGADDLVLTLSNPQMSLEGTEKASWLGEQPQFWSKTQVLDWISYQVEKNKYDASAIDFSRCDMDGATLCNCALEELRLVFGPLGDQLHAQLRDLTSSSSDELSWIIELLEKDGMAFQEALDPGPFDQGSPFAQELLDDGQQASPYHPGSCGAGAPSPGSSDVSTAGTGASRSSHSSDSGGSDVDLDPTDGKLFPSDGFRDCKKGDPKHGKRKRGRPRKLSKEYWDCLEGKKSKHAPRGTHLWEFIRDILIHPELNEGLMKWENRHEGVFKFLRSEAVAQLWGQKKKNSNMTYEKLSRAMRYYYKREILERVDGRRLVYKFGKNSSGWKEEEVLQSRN
# Method in brief: as §1
# CRX = CRX (Homo sapiens, UniProt O43186 1-299); conditions: protein: recombinant; tags: N-terminal GST; dsDNA, one strand shown
# Method in brief: as §1
# ETV1 = ETV1 (Homo sapiens, UniProt P50549 1-477); conditions: protein: recombinant; tags: N-terminal GST; dsDNA, one strand shown
# Method in brief: as §1
# ERF = target: T6, ERF (Homo sapiens, UniProt P50548 1-548); conditions: protein: recombinant; tags: N-terminal GST; dsDNA, one strand shown
# T6 sequence: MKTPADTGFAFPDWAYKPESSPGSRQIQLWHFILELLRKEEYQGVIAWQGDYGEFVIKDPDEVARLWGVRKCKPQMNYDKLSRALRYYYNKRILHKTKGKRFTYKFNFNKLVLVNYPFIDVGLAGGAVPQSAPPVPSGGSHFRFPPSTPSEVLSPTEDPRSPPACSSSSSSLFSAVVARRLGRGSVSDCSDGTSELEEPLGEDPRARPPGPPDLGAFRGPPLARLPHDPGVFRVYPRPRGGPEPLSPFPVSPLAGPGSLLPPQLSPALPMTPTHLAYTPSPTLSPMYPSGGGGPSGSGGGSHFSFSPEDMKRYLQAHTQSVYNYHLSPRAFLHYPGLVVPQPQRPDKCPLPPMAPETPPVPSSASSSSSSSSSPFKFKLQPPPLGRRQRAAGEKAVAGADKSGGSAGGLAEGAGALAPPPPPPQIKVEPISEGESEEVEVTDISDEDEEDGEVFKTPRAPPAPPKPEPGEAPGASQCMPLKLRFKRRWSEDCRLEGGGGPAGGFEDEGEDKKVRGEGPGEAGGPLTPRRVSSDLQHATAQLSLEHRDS
# Method in brief: as §1
# ETV3L = target: T7, ETV3L (Homo sapiens, UniProt Q6ZN32 1-361); conditions: protein: recombinant; tags: N-terminal GST; dsDNA, one strand shown
# T7 sequence: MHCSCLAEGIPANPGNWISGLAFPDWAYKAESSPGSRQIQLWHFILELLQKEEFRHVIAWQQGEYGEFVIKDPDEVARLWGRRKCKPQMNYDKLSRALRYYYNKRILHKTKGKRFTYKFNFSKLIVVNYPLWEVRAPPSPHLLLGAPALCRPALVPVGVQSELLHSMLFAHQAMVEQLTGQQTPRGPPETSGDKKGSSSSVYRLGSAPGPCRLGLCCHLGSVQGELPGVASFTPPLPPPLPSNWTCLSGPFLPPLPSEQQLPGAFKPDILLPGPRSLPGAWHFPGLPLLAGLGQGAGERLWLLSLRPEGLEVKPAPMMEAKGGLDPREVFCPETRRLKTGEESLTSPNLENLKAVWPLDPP
# Method in brief: as §1
# ETS2 = target: T8, ETS2 (Homo sapiens, UniProt P15036 1-469); conditions: protein: recombinant; tags: N-terminal GST; dsDNA, one strand shown
# T8 sequence: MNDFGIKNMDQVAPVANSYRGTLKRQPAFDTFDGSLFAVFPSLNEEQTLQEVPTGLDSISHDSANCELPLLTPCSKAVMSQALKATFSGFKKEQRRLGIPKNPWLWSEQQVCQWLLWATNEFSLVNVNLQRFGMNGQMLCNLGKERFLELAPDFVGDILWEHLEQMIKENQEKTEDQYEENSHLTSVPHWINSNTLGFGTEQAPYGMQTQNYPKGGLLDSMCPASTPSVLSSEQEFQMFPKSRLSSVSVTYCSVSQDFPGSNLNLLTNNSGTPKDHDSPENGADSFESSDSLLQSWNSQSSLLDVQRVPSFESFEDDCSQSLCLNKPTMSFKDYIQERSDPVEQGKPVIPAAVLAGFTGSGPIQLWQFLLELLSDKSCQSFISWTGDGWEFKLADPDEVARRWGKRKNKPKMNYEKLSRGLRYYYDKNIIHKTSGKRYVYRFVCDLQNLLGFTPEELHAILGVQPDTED
# Method in brief: as §1
# SPDEF = target: T9, SPDEF (Homo sapiens, UniProt O95238 1-335); conditions: protein: recombinant; tags: N-terminal GST; dsDNA, one strand shown
# T9 sequence: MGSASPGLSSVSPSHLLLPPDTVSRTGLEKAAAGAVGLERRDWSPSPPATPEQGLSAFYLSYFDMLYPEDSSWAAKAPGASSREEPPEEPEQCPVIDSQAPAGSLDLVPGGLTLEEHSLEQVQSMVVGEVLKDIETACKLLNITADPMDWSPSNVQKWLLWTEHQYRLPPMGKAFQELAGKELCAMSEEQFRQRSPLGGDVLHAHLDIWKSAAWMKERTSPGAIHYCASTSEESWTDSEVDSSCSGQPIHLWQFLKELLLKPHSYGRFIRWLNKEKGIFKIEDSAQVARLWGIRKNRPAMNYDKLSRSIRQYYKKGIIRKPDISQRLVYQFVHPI
# Method in brief: as §1
# ETV7 = target: T10, ETV7 (Homo sapiens, UniProt Q9Y603 1-341); conditions: protein: recombinant; tags: N-terminal GST; dsDNA, one strand shown
# T10 sequence: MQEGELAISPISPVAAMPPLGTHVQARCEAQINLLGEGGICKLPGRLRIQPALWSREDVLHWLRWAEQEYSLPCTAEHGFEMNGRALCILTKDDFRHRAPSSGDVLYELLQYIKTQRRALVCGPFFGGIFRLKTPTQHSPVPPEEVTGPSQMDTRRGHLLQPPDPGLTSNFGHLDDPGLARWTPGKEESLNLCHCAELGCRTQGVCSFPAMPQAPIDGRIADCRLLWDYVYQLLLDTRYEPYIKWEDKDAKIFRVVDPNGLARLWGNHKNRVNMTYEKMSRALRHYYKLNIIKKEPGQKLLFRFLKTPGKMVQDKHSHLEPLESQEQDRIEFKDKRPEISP
# Method in brief: as §1
# ELF5 = target: T11, ELF5 (Homo sapiens, UniProt Q9UKW6-2 1-255); conditions: protein: recombinant; tags: N-terminal GST; dsDNA, one strand shown
# T11 sequence: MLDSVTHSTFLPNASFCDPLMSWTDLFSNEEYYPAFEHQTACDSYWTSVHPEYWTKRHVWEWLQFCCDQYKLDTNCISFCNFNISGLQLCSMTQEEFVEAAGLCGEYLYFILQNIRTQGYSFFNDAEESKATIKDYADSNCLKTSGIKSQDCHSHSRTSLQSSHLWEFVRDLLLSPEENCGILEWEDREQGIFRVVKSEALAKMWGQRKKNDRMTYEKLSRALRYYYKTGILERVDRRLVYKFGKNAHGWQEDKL
# Method in brief: as §1
# ETV3 = target: T12, ETV3 (Homo sapiens, UniProt P41162-2 1-143); conditions: protein: recombinant; tags: N-terminal GST; dsDNA, one strand shown
# T12 sequence: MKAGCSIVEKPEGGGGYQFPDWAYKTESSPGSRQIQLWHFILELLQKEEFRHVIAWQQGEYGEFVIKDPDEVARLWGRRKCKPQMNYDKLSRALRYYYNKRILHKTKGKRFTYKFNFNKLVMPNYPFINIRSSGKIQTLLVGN
# Method in brief: as §1
# ETV6 = ETV6 (Homo sapiens, UniProt P41212 1-452); conditions: protein: recombinant; tags: N-terminal GST; dsDNA, one strand shown
# Method in brief: as §1
# ETV5, sequence (P41161 whole entry): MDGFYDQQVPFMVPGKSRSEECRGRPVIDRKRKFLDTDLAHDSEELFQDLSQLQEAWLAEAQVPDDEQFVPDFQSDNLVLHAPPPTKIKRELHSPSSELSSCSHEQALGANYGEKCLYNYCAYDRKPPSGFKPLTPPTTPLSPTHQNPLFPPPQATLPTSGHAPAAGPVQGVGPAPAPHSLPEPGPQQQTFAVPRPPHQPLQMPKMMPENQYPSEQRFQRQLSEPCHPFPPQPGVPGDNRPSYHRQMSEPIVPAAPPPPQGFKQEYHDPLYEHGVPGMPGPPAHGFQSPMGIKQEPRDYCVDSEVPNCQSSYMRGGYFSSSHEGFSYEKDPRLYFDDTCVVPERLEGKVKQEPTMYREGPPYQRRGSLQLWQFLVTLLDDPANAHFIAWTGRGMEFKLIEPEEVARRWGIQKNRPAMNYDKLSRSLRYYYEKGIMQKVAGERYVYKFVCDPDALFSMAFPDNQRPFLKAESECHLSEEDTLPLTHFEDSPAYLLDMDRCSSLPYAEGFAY
# CRX, sequence (O43186 whole entry): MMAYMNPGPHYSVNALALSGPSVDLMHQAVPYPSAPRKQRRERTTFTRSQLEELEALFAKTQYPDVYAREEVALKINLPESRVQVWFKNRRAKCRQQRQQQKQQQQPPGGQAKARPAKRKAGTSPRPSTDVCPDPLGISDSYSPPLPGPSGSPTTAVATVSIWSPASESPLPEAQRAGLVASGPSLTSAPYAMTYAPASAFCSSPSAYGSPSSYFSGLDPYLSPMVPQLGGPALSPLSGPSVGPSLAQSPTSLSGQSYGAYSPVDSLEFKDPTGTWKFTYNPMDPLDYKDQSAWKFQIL
# ETV1, sequence (P50549 whole entry): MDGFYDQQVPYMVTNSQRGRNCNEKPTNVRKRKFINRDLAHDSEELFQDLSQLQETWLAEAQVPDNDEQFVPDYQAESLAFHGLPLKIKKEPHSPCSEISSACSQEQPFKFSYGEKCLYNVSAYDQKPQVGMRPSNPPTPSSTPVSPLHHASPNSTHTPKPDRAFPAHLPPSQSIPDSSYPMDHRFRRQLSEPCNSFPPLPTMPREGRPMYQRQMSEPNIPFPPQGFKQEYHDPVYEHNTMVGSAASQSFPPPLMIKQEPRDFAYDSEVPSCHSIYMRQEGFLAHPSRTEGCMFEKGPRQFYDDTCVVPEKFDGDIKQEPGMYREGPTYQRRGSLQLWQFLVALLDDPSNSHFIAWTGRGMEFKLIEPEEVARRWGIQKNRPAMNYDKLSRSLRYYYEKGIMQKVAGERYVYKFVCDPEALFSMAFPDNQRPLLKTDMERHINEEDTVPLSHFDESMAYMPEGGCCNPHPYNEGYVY
# HSF1, sequence (Q00613 whole entry): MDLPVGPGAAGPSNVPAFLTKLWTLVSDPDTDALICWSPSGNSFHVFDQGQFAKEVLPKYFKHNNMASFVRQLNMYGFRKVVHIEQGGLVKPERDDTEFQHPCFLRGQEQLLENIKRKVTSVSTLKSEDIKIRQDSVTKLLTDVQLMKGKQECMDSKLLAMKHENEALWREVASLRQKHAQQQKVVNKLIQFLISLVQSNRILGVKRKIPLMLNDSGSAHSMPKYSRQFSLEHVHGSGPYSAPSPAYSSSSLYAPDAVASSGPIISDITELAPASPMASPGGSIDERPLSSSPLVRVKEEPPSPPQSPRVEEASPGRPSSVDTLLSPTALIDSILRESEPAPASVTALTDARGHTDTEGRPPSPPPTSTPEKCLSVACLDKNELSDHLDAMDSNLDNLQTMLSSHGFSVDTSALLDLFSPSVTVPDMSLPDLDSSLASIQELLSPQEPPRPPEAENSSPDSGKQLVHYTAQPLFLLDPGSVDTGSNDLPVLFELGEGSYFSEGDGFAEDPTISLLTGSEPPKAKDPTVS
# ETV6, sequence (P41212 whole entry): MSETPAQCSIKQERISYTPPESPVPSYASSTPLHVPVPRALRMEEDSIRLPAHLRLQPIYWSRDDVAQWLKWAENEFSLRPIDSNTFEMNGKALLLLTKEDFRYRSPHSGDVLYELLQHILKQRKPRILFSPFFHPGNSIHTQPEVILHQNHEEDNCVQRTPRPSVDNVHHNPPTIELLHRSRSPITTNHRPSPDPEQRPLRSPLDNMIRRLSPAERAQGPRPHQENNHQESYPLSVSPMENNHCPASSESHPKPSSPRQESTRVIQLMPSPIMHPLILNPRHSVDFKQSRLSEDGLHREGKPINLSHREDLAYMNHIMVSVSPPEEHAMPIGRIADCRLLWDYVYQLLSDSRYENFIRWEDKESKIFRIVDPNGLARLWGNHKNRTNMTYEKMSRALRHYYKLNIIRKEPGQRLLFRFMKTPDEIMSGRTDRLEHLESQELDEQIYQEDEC
# ELF4, sequence (Q99607 whole entry): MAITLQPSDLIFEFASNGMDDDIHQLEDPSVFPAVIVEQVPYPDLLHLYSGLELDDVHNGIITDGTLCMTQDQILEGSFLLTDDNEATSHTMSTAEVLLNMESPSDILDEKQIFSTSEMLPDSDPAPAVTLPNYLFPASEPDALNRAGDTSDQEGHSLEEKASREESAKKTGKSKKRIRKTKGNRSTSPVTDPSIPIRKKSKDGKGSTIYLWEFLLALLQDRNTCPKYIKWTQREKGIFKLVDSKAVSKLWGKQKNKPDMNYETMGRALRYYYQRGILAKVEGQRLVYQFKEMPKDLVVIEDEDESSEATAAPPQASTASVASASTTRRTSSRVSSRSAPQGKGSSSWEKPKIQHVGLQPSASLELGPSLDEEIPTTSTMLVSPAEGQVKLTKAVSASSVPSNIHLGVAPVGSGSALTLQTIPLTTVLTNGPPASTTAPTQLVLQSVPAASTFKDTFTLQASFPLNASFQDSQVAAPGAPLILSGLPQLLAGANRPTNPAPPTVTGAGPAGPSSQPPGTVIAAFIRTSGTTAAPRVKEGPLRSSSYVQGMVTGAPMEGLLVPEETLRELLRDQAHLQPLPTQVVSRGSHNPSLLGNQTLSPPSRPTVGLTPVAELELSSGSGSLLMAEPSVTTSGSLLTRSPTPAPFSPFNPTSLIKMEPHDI
sequence,measurement,setting,value
CCTCTG,binding signal,FEV,"1.48 fold enrichment (6-mer frequency, TF over GST control)"
same,binding signal,ETV5,"1.56 fold enrichment (6-mer frequency, TF over GST control)"
same,binding signal,HSF1,"1.39 fold enrichment (6-mer frequency, TF over GST control)"
same,binding signal,SPIC,"1.44 fold enrichment (6-mer frequency, TF over GST control)"
same,binding signal,ELF4,"1.66 fold enrichment (6-mer frequency, TF over GST control)"
same,binding signal,ELK4,"1.9 fold enrichment (6-mer frequency, TF over GST control)"
same,binding signal,ETV2,"1.5 fold enrichment (6-mer frequency, TF over GST control)"
same,binding signal,ELF3,"1.73 fold enrichment (6-mer frequency, TF over GST control)"
same,binding signal,CRX,"1.36 fold enrichment (6-mer frequency, TF over GST control)"
same,binding signal,ETV1,"1.67 fold enrichment (6-mer frequency, TF over GST control)"
same,binding signal,ERF,"1.65 fold enrichment (6-mer frequency, TF over GST control)"
same,binding signal,ETV3L,"1.36 fold enrichment (6-mer frequency, TF over GST control)"
same,binding signal,ETS2,"1.42 fold enrichment (6-mer frequency, TF over GST control)"
same,binding signal,SPDEF,"1.54 fold enrichment (6-mer frequency, TF over GST control)"
same,binding signal,ETV7,"1.79 fold enrichment (6-mer frequency, TF over GST control)"
same,binding signal,ELF5,"1.5 fold enrichment (6-mer frequency, TF over GST control)"
same,binding signal,ETV3,"1.64 fold enrichment (6-mer frequency, TF over GST control)"
same,binding signal,ETV6,"1.39 fold enrichment (6-mer frequency, TF over GST control)"

# Reference: paper PMC7862700, “An all-to-all approach to the identification of sequence-specific readers for epigenetic DNA modifications on cytosine”
